This passage reports Potency, activation and outcome results from PubChem BioAssay (Tox21).

Several values for one entry are separate records, joined by “and”; a condition that tells them apart may be missing. Equal entries are not always repeated. Activity calls are given as the source filed them. Unless noted, the call rests on the fitted dose curve; in most records, active means well fitted curve in the direction sought with a large enough effect in the repeat runs; inconclusive means weak or mixed curves; inactive means no such curve, though single readings can be large; an effect the other way counts as inactive or inconclusive.

A short description of experiment [1]: qHTS assay to identify small molecule antagonists of the glucocorticoid receptor (GR) signaling pathway - cell viability counter screen (AID 720693). Further: nearly all actives have a fitted effect of over 55% in size. For orientation: qHTS replaces the single test concentration by a dilution series.
Experiment [2] is described as follows: qHTS assay to identify small molecule antagonists of the androgen receptor (AR) signaling pathway - cell viability counter screen (AID 743033; further: nearly all actives have a fitted effect of over 45% in size; further: potency means the concentration at half of the fitted maximal effect).
Experiment [3] can be described thus: qHTS assay to identify small molecule antagonists of the androgen receptor (AR) signaling pathway using the MDA cell line - cell viability counter screen (AID 743041; further: nearly all actives have a fitted effect of over 45% in size; further: potency means the concentration at half of the fitted maximal effect). The gist of the method:
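Compound exposure lasted 16 h at 37C in MDA-kb2 AR-luc cells stimulated with R1881. Protease-based CellTiter-Fluor reagent was applied for the final 30 min and fluorescence measured.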

Experiment [4] in a line: qHTS assay to identify small molecule antagonists of the thyroid receptor (TR) signaling pathway (AID 743065). Further: nearly all actives have a fitted effect of over 55% in size. Further: potency means the concentration at half of the fitted maximal effect. Summed up:
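GH3.TRE-Luc rat pituitary cells (two TREs driving luciferase) were dosed with compound, then stimulated with 1 nM T3 (final) for 23.5 h at 37 C. ONE-Glo luminescence was the read-out, with CellTiter-Fluor fluorescence as the cytotoxicity counter-screen.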

Experiment [5] concerns thyroid hormone receptor (rat, GH3 cells). The experiment in a line: qHTS assay to identify small molecule agonists of the thyroid receptor (TR) signaling pathway (AID 743066; calls by dose curve; further: potency means the concentration at half of the fitted maximal effect).
Experiment [6] is described as follows: qHTS assay to identify small molecule antagonists of the estrogen receptor alpha (ER-alpha) signaling pathway - cell viability counter screen (AID 743074; calls by dose curve; further: nearly all actives have a fitted effect of over 45% in size; further: potency means the concentration at half of the fitted maximal effect).
Experiment [7] in a line: qHTS assay to identify small molecule antagonists of the estrogen receptor alpha (ER-alpha) signaling pathway using the BG1 cell line - cell viability counter screen (AID 743081).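 Further: compound given together with 17beta-estradiol as the ER stimulus; nearly all actives have a fitted effect of over 45% in size.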 Further: potency means the concentration at half of the fitted maximal effect.
The target in another experiment is Aromatase (Homo sapiens) (UniProt P11511). The experiment in a line: qHTS assay to identify aromatase inhibitors (AID 743083). Further: nearly all actives have a fitted effect of over 55% in size. Further: potency means the concentration at half of the fitted maximal effect.
Aromatase (Homo sapiens), sequence (P11511 whole entry, looked up): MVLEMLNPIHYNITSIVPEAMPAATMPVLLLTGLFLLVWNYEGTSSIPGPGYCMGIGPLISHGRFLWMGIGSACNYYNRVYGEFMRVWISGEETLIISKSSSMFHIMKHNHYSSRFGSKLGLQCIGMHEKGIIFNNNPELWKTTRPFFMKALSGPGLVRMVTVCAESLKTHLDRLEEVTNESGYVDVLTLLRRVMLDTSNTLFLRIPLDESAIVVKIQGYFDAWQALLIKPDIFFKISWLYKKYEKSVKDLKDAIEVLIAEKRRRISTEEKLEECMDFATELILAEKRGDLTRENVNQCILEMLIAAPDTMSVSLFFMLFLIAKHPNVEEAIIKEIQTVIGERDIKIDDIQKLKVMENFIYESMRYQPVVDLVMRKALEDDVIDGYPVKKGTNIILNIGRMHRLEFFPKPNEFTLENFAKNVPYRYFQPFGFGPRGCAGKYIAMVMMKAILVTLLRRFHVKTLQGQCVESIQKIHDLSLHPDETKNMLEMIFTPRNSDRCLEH
Experiment [8] in a line: qHTS assay for identifying genotoxic compounds that show differential cytotoxicity against isogenic chicken DT40 cell lines with known DNA damage response pathways - Rev3 mutant cell line (AID 743014). Further: nearly all actives have a fitted effect of over 55% in size. Further: potency means the concentration at half of the fitted maximal effect.
A short description of experiment [9]: qHTS assay for identifying genotoxic compounds that show differential cytotoxicity against isogenic chicken DT40 cell lines with known DNA damage response pathways - Rad54/Ku70 mutant cell line (AID 743015). Further: nearly all actives have a fitted effect of over 60% in size. Further: potency means the concentration at half of the fitted maximal effect.
A short description of experiment [10]: qHTS assay to identify small molecule antagonists of the thyroid receptor (TR) signaling pathway - cell viability counter screen (AID 743064). Further: nearly all actives have a fitted effect of over 50% in size. Further: potency means the concentration at half of the fitted maximal effect. The gist of the method:
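CellTiter-Fluor readout, 30 min at 37 °C/5% CO2, following 23.5 h incubation of GH3.TRE-Luc cells with test compound and 1 nM T3 (final).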

Experiment [11] deals with Androgen receptor (Homo sapiens) (UniProt P10275). The experiment in a line: qHTS assay to identify small molecule agonists of the androgen receptor (AR) signaling pathway using the MDA cell line (AID 743040; further: nearly all actives have a fitted effect of over 20% in size; further: potency means the concentration at half of the fitted maximal effect). The gist of the method: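 Testing was done with the MDA-kb2 AR-luc line, a human breast carcinoma stably transfected with MMTV-luciferase containing AR and GR response elements. Cells were exposed 16 h at 37C before ONE-Glo luminescence detection.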
Androgen receptor (Homo sapiens), sequence (P10275 whole entry, looked up): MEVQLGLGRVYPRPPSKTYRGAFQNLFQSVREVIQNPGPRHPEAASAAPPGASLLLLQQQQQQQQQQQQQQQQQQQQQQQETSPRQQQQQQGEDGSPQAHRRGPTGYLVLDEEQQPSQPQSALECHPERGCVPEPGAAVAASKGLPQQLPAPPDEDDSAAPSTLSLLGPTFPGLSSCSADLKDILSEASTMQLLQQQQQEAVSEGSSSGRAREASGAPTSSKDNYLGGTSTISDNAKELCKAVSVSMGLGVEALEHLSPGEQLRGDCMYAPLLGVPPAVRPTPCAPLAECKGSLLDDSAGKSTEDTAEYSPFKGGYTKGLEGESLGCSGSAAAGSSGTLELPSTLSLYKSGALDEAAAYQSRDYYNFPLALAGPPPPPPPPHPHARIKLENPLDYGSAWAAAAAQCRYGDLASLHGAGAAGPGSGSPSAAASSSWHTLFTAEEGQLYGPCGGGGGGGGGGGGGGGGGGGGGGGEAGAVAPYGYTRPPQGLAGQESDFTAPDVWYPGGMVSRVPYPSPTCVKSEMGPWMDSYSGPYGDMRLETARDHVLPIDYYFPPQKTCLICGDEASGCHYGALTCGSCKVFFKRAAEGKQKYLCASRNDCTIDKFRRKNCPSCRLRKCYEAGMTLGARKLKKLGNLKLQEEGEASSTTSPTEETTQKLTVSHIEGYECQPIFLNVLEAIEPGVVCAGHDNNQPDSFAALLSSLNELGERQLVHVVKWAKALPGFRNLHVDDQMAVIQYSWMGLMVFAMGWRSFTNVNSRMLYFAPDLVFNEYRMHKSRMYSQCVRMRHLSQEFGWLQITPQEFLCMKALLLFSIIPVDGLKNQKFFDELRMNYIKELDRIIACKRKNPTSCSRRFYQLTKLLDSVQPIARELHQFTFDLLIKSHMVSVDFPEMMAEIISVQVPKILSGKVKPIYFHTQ

For experiment [12] the target is unchanged. The experiment in a line: qHTS assay to identify small molecule antagonists of the androgen receptor (AR) signaling pathway using the MDA cell line (AID 743042; further: nearly all actives have a fitted effect of over 55% in size; further: potency means the concentration at half of the fitted maximal effect). Summed up:
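MDA-kb2 breast carcinoma cells carrying MMTV-luciferase (AR/GR responsive) were co-treated with compounds and the agonist R1881 for 16 h at 37C. Inhibition read as ONE-Glo luminescence; CellTiter-Fluor fluorescence measured in parallel for cytotoxicity.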

The target in experiment [13] is Estrogen receptor (Homo sapiens) (UniProt P03372). The experiment in a line: qHTS assay to identify small molecule agonists of the estrogen receptor alpha (ER-alpha) signaling pathway using the BG1 cell line (AID 743079). Further: nearly all actives have a fitted effect of over 20% in size. The settings on record: BG1Luc4E2 cells, ERE-luciferase agonist, 22 h; activation: at 70.3 µM (top of the series).
Estrogen receptor (Homo sapiens), sequence (P03372 whole entry, looked up): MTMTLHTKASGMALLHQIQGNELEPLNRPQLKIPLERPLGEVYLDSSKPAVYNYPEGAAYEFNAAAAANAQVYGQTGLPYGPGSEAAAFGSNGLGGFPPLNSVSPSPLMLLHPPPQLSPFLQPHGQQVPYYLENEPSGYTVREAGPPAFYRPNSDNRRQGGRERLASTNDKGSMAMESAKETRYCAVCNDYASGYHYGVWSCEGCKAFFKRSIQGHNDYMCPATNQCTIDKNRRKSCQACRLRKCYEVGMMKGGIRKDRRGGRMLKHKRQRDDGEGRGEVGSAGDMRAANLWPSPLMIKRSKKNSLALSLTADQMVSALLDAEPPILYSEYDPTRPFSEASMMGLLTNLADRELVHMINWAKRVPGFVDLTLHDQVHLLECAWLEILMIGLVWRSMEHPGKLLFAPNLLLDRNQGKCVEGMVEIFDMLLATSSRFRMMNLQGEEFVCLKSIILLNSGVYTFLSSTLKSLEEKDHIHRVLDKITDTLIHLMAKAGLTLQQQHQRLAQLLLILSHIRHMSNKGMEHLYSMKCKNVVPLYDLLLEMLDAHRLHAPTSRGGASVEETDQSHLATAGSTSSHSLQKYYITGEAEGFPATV
The target in experiment [14] is Androgen receptor (Homo sapiens) (UniProt P10275). The experiment in a line: qHTS assay to identify small molecule antagonists of the androgen receptor (AR) signaling pathway (AID 743035; active means well fitted inhibition curve with a large enough effect in the signal ratio in the repeat runs, not every such curve was filed as active; inconclusive means weak or mixed curves, or effect the other way; inactive means no such curve, though single readings can be large or run the other way; the % refers to the signal ratio). Summed up:
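Reporter HEK293 cells were exposed to compounds and R1881 overnight (16 h, 37C); beta-lactamase activity was then quantified by FRET fluorescence.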

Experiment [15] has the same target. The experiment in a line: qHTS assay to identify small molecule agonists of the androgen receptor (AR) signaling pathway (AID 743036; active means well fitted activation curve with a large enough effect in the signal ratio in the repeat runs, with a control signal flat, not every such curve was filed as active; inconclusive means weak or mixed curves, or effect the other way; inactive means no such curve, though single readings can be large or run the other way; the % refers to the signal ratio). Summed up: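 Following a 4 h settling period, AR-UAS-bla HEK293 cells were dosed with compounds for 16 h at 37C. A 2 h room-temperature incubation with LiveBLAzer B/G FRET substrate preceded the fluorescence measurement.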
Experiment [16] in a line: qHTS assay for identifying genotoxic compounds that show differential cytotoxicity against isogenic chicken DT40 cell lines with known DNA damage response pathways - wild type cell line (AID 743012). Further: nearly all actives have a fitted effect of over 60% in size. Further: potency means the concentration at half of the fitted maximal effect. The gist of the method: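 Viability of DNA repair-proficient chicken DT40 cells was assessed by CellTiter-Glo luminescence following 40 h compound exposure at 37 C/5% CO2.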

Experiment [17] addresses Estrogen receptor (Homo sapiens) (UniProt P03372). The experiment in a line: qHTS assay to identify small molecule antagonists of the estrogen receptor alpha (ER-alpha) signaling pathway (AID 743069; active means well fitted curve in the direction sought with a large enough effect in the signal ratio in the repeat runs, not every such curve was filed as active; inconclusive means weak or mixed curves, or effect the other way; inactive means no such curve, though single readings can be large or run the other way; the % refers to the signal ratio; further: potency means the concentration at half of the fitted maximal effect). Summed up:
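In this cell-based reporter format, GripTite HEK293 cells harbouring ER-alpha-UAS-bla were grown overnight with 2% charcoal-stripped FBS, dosed with DMSO-dissolved compounds, then challenged with 17beta-estradiol. After 18 hr at 37C, beta-lactamase activity was detected by FRET fluorescence.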

Experiment [18] is described as follows: qHTS assay to identify small molecule antagonists of the estrogen receptor alpha (ER-alpha) signaling pathway using the BG1 cell line (AID 743080; calls by dose curve;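 further: BG1 cells stimulated with 17beta-estradiol alongside compound; nearly all actives have a fitted effect of over 25% in size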; further: potency means the concentration at half of the fitted maximal effect). The settings on record: BG1Luc4E2 ERE-luciferase antagonist mode, luminescence; activity change, negative = inhibition: at 70.3 µM (top of the series). The gist of the method:
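BG1-Luc-4E2 cells (endogenous full-length ER-alpha, 4xERE luciferase) hormone-starved 5 days in charcoal-stripped FBS, plated 4,000/well for 24 h, then compound plus 17beta-estradiol for 21.5 h at 37 C; ONE-Glo luminescence read.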

The target of experiment [19] is Estrogen receptor (Homo sapiens) (UniProt P03372). The experiment in a line: qHTS assay to identify small molecule agonists of the estrogen receptor alpha (ER-alpha) signaling pathway (AID 743075; calls by dose curve; further: potency means the concentration at half of the fitted maximal effect).
On the % scale 0 is the no-effect control and ±100 the full control effect.

For the molecule `C=CC(=C)CCC=C(C)C`, the Potency entry in experiment [1], in [2], in experiment [3], in experiment [4], in [5] and in [6] was “inactive” each time. The Potency result (in [7]; with Aromatase (Homo sapiens)) was “inactive” throughout.

Take `CN(C)CCCN1c2ccccc2CCc2ccccc21`: the Potency result (in experiment [1]; in [3]; in experiment [5]; in experiment [6]; in experiment [7]; with Aromatase (Homo sapiens)) was “inactive” in each case. Further, the Potency was 23.7 µM (active) and 9.69 µM (active) in [8]; 29.8 µM (active) and 9.69 µM (active) in [9]; 5.96 µM (active) in experiment [10].

Regarding `C[C@]12CC[C@H]3C(=CCc4cc(O)ccc43)[C@@H]1CCC2=O`, the Potency entry (in experiment [1]; in experiment [6]; in [7]; in the experiment with Aromatase (Homo sapiens)) was “inactive” in each case. Besides, the Potency was 54.5 µM (active) in [8]; 48.6 µM (active) in experiment [9]; 5.45 µM (active) in experiment [11]; 27.3 µM (active) in experiment [12]; 1.54 µM (active) in experiment [5]. For the same molecule, the activation in experiment [13] was 38% (active).

As for `C=CC(=O)OCCC#N`, the Potency entry in experiment [1], in experiment [8], in [2], in experiment [14], in [11] and in experiment [3] was “inactive” each time. For the same molecule, the Potency entry in experiment [12], in experiment [5], in [6] and in experiment [7] was “inactive” throughout. Further, the molecule was called inactive in experiment [15]. The Potency in [4] is 54.8 µM (active).

`CCCCCCCCCCOCC(O)CN` (configuration not stated): the Potency in [16] was 4.73 µM (active); in experiment [8] it was 6.68 µM (active); in experiment [9], 7.5 µM (active); in [10] it was 5.96 µM (active); in experiment [4], 9.44 µM (active); in the experiment with Aromatase (Homo sapiens), 33.5 µM (active). The Potency result in experiment [2], in [11], in experiment [17], in experiment [6], in experiment [13] and in experiment [18] was “inactive” throughout. In experiment [7], the Potency entry is “inactive”. In experiment [15], the outcome was inactive.

With `CCNc1nc(NC(C)CC)nc(OC)n1` (configuration not stated), the Potency entry in experiment [1], in [2], in [10], in [5], in experiment [6] and in [7] was “inactive” each time. For the same molecule, the Potency result in the experiment with Aromatase (Homo sapiens) is “inactive”.

On to `CCN(CC)CCOc1ccc(C(O)(Cc2ccc(Cl)cc2)c2ccc(C)cc2)cc1` (configuration not stated), for which the Potency in experiment [16] is 2.11 µM (active); in [8], 2.11 µM (active); in [9], 2.98 µM (active); in experiment [2], 16.9 µM (active); in experiment [17] it was 23.9 µM [inconclusive] (active); with Aromatase (Homo sapiens) it was 29.8 µM (active). Moreover, the Potency entry in experiment [19], in [18] and in [7] was “inactive” throughout.

`COc1ccc2sc(C(=O)Nc3nnn[nH]3)c(OC(C)C)c2c1`: the Potency in experiment [16] is 30.5 µM (active); in experiment [8], 27.2 µM (active); in [9] it was 17.2 µM (active); in experiment [2] it was 24.5 µM (active); in [4], 6.09 µM (active); in [18], 54.3 µM (active). Besides, the Potency result in experiment [19] and in [7] was “inactive” each time.

Take `O=C1C=CC(=O)N1c1ccccc1`: the Potency in experiment [16] was 1.09 µM (active); in experiment [8], 1.22 µM (active); in experiment [9], 1.37 µM (active); in [2], 12.3 µM (active); in [12], 27.3 µM (active); in experiment [4], 4.86 µM (active). In the experiment with Aromatase (Homo sapiens), the Potency is 10.9 µM (active). Further, the Potency entry in [11] and in experiment [5] was “inactive” throughout.

With `CCO[Si](CCCSSSSCCC[Si](OCC)(OCC)OCC)(OCC)OCC`, the Potency in experiment [8] was 61.2 µM (active); in [9], 38.6 µM (active). Besides, the Potency entry in experiment [3], in experiment [5], in experiment [17], in [19], in [13] and in experiment [18] was “inactive” throughout. Further, the Potency entry (in experiment [7]; with Aromatase (Homo sapiens)) was “inactive” in each case.

Take `CC(C)(c1cc(Br)c(O)c(Br)c1)c1cc(Br)c(O)c(Br)c1`: the Potency was 57.9 µM (active) in experiment [16]; 60.9 µM (active) and 64.9 µM (active) in [8]; 51.6 µM (active) in [9]; 54.8 µM (active) in experiment [2]; 27.2 µM (active) in experiment [10]; 27.2 µM (active) and 48.4 µM (active) and 51.6 µM (active) in experiment [4]. Moreover, the Potency result in experiment [3], in [5] and in experiment [7] was “inactive” each time.

Regarding `COc1cc(C(=O)NS(=O)(=O)c2ccccc2C)ccc1Cc1cn(C)c2ccc(NC(=O)OC3CCCC3)cc12`, the Potency result in experiment [16], in experiment [2], in experiment [3], in experiment [19], in experiment [13] and in experiment [18] was “inactive” each time. The Potency entry (in [7]; in the experiment with Aromatase (Homo sapiens)) was “inactive” throughout. In experiment [4], the Potency was 26.6 µM (active).

Regarding `C=C[C@](C)(O)CC[C@@H]1[C@@]2(C)CCCC(C)(C)[C@@H]2CC[C@@]1(C)O`, the Potency in experiment [16] is 24.3 µM (active); in experiment [8], 19.3 µM (active); in [9], 19.3 µM (active); in experiment [10], 43.3 µM (active); in [6], 54.9 µM (active); with Aromatase (Homo sapiens), 54.5 µM (active). Besides, the Potency result in [3], in experiment [19] and in experiment [7] was “inactive” in each case.

As for `CCN(CC)c1ccc(N)cc1`, the Potency in [16] is 5.6 µM (active); in experiment [8], 4.45 µM (active); in [9], 4.45 µM (active); in [2], 15.9 µM (active); in experiment [3] it was 22.3 µM (active); in [7] it was 70.5 µM (active). The Potency in the experiment with Aromatase (Homo sapiens) was 28.1 µM (active).

`O=C(c1ccccc1)c1cc(Cl)ccc1O`: the Potency entry in experiment [16], in experiment [8], in experiment [9], in experiment [3], in [4] and in [5] was “inactive” in each case. Also, the Potency entry in experiment [6], in experiment [18] and in experiment [7] was “inactive” each time. Besides, the Potency in experiment [19] was 58.5 µM [activator] (active). Further, in experiment [13], the activation was 22.1% (active).

On to `C=C1C(C)(C)[C@@]2(Cl)C(Cl)[C@]1(Cl)C(Cl)(Cl)C2(Cl)Cl` (some centres not stated), for which the Potency in experiment [16] was 47.7 µM (active); in experiment [8] it was 6.73 µM (active); in experiment [9], 23.9 µM (active); in experiment [10], 26.8 µM (active); in experiment [4] it was 23.9 µM (active); in the experiment with Aromatase (Homo sapiens), 60 µM (active). The outcome in [15] was inactive. Besides, the Potency result in experiment [11], in [12], in experiment [5] and in [7] was “inactive” in each case.
